Among all 370,000 compounds or so, about 3,800 (1%) were called active. The sample holds actives, similar compounds and a random draw of the others, so the mix is not that of the screen. Values without a mark were called inactive. Cut-off read from the data, not from the text of the source: active = activation above about 7.8%; inactive = the rest.
Assay: SMARCA2 (BRM) function activators, primary screen, cell-based, luminescence, high throughput (AID 652017);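 note: 0% = vehicle wells and 100% = reference activator wells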
Conditions: MG213 cells, MMTV-luciferase reporter, dexamethasone, overnight; at 9.1 µM; stronger effect = higher value

SMILES	activation
CCN(CC)CCNC(=O)c1ccc(NC(=O)c2cc(-c3ccncc3)nc3ccccc23)cc1	8.42% (active)
Cc1ccc(C(=O)C2CCN(CC(=O)NCCC(C)C)CC2)cc1	-3.11%
CCOc1ccccc1NC(=O)C12CC3CC(C1)CC(c1ccc(C)cc1)(C3)C2	-1.92%
CC(=O)c1ccc(NC(=O)c2sc3nc4n(c(=O)c3c2C)CCCCC4)cc1	9.72% (active)
Cc1ccc(C2=CCN(C)C(=O)N2c2ccc(Cl)cc2)cc1	1.89%
COP(=O)(O)CNC(=O)OCc1ccccc1	-0.59%
COC(=O)[C@]12C[C@H](CC(=O)N3CCN(C(=O)C4CC4)CC3)C(=O)N(CCC3=CCCCC3)C1=C[C@H](C(C)C)O[C@@H]2C1CC1	0.49%
C=CCOC/C=C/C#CCN(CC=C)Cc1ccc(OC)cc1OC	7.87% (active)
COc1ccc(S(=O)(=O)NC(C)C(=O)NCc2ccncc2)cc1Cl (stereo not drawn)	-1.23%
O=C(Nc1cccc([N+](=O)[O-])c1)c1ccc2c(c1)OCO2	8.1% (active)
O=C(NCCC1=CCCCC1)C1CCN(S(=O)(=O)c2ccc(Cl)s2)CC1	-6.89%
O=C1/C(=C\c2ccc([N+](=O)[O-])cc2)CS(=O)(=O)C/C1=C/c1ccc([N+](=O)[O-])cc1	16.5% (active)
CCN(CC)C(=O)c1sc2nc(-c3ccccc3)ccc2c1N	9.84% (active)
COC(=O)c1cc(S(=O)(=O)N2CCN(c3ccccc3C)CC2)cn1C	-6.95%
COC(=O)C[C@H]1CC[C@H]2[C@H](COc3ccc(NC(=O)C4CC4)cc3C(=O)N2C)O1	-0.29%
COC(=O)c1cc2c(N)c(C(=O)c3ccc(Cl)cc3)sc2nc1C(OC)OC	-4.26%
CN1C(=O)C2(OCCCO2)c2cc(Cl)ccc21	-0.14%
CC1CCCCC1NC(=O)CCS(=O)(=O)c1ccc2c(c1)NC(=O)CO2 (stereo not drawn)	-2.77%
N#Cc1c(/N=C/N2CCCC2)oc(-c2ccccc2)c1-c1ccccc1	1.32%
O=C(CSc1nc2ccccc2[nH]1)c1cccs1	8.32% (active)

SMILES	activation
Cc1nc2ccc(NC(=S)N3CCC(C)CC3)cc2nc1C	7.91% (active)
CC(C)(C)c1ccc(CSc2nnc(-c3cccs3)o2)cc1	-1.53%
Cc1ccccc1OCCC(=O)Nc1c(C)n(C)n(-c2ccccc2)c1=O	-3.07%
COc1ccc(S(=O)(=O)Nc2ccc3c(c2)C(=O)N([C@H](C)CO)C[C@H](C)[C@@H](CN(C)C)OCCCC[C@H](C)O3)cc1	-4.35%
Cc1cc(C)c2nc(N3CCC(C(=O)NCCN4CCOCC4)CC3)sc2c1	-1.84%
Cc1cc(Br)cn2c(Cc3ccccc3C(F)(F)F)c(-c3ccc(C#N)cc3)nc12	-1.52%
O=C(NCCCc1ccccc1)C(=O)c1c[nH]c2ccccc12	7.21%
C=CCN(C(=O)[C@@H](CCCC)[C@@H](O)c1ccc(Cl)cc1)c1ccccc1	-3.35%
O=C(C1CCCN1S(=O)(=O)c1ccccc1)N1CCc2ccccc2C1 (stereo not drawn)	-4.12%
COc1ccc(CN2C(=O)N3Cc4cc(OC)ccc4C3CS2(=O)=O)cc1 (stereo not drawn)	-5.55%
N#Cc1ccc(OC[C@@H](O)CN2CCC(C(O)(c3ccccc3)c3ccccc3)CC2)c(F)c1	1.41%
CN(C)S(=O)(=O)c1cccc(C(=O)N/N=C\c2ccco2)c1	-2.36%
O=S1(=O)CCC(NC(=S)SCc2ccccc2Br)C1 (stereo not drawn)	-1.67%
Cc1nn(Cc2ccc(F)cc2)c(C)c1NC(=O)c1cccnc1Cl	11.7% (active)
COc1ccccc1Cn1c(CO)nc2ccccc21	-2.13%
O=C1CCC(C(=O)N2CCCCO2)CN1Cc1cccc(C(F)(F)F)c1 (stereo not drawn)	-2.44%
Cc1ccc(S(=O)(=O)N(CC(=O)Nc2cccc([N+](=O)[O-])c2)Cc2ccc(Cl)cc2)cc1	-2.5%
COc1ccc(C(CNC(=O)c2ccc(NS(=O)(=O)c3ccc(F)c(C)c3)cc2)N(C)C)cc1 (stereo not drawn)	-1.05%
CC1=NNC(=O)C1CC(=O)N/N=C/c1ccncc1 (stereo not drawn)	-3.81%
O=C(c1cccc(C(F)(F)F)c1)N1CC[C@H]2[C@H](CCCN2Cc2cc(F)cc(F)c2)C1	-1.61%

SMILES	activation
CCCCNc1ccc(C(=O)Nc2cccc(C)n2)cc1[N+](=O)[O-]	-1.63%
O=C(C=CC(=O)Nc1ccc(F)cc1F)Nc1ccc(F)cc1F	0.37%
Cn1cc(/C=C/C(=O)N2CCCC(C(=O)c3ccc(C(F)(F)F)cc3)C2)cn1 (stereo not drawn)	9.62% (active)
O=C1Oc2ccccc2C(=O)/C1=C/c1ccccc1O	1.29%
COCCOC1CCN(C(=O)c2ccc(OC)c(OC3CCN(C(C)C)CC3)c2)CC1	-1.95%
Cc1ccc(C(=O)Nc2nc3ccc(Cl)cc3s2)o1	12.3% (active)
O=C(CSc1cccc[n+]1[O-])c1ccc(-c2ccccc2)cc1	1.84%
O=C(NC1CCC1)c1ccc(C#CC2CC2)cn1	1.34%
CCOC(=O)Cc1cc(=O)[nH]c(/N=C(\N)Nc2ccc(OC)cc2)n1	-2.87%
Cc1ccc(CNC(=O)COc2ccc(S(=O)(=O)NC(C)C)cc2)cc1	-3.1%
Cc1ccccc1C#CC1=CC(=O)CC(C)(C)C1	9.9% (active)
Cc1ccc(-c2nc(CSCC(=O)NC3CCN(Cc4ccccc4)CC3)c(C)o2)cc1	-3.96%
NC1=NN(c2cccc(C(=O)O)c2)C(=O)C1	-1.73%
CCCCSCCCNC(=O)C1CCC(CNS(=O)(=O)c2ccc(NC(C)=O)cc2)CC1 (stereo not drawn)	-2.92%
COc1ccc(-n2c(SCC(=O)Nc3ccc4cn[nH]c4c3)nnc2-c2cccnc2)cc1	6.71%
CC(c1c[nH]c2ccccc12)c1c(-c2ccccc2)n(C)c2ccccc12 (stereo not drawn)	-5.18%
O=S(=O)(Cc1nnnn1-c1ccccc1)c1ccccc1	3.47%
CCCCCCCCNS(=O)(=O)/C=C/c1cc(C)ccc1CNC(=O)OC(C)(C)C	-5.6%
